Screens as filed in PubChem BioAssay.
Sampled rows, rich in hits. Any-hit rate of the full collection: about 2.3%.
M1 ag parental: counter-screen for M1 agonists: effect in parental CHO-K1 cells | Fluo-8 calcium fluorescence; scaled to maximal ATP response, vehicle zero | activation, % at 3 µM | actives 0.48% (n = 360,000); in the data active = activation above about 15%;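 note: untransfected CHO-K1 host cells lacking M1 receptor as counterscreen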
M1 PAM parental: nonselective calcium activators in parental CHO-K1 cells, primary screen, counter-screen for M1 PAM project, cell-based, Fluo-8 calcium fluorescence, full deck, 1536-well; ATP EC20; 0% at ATP EC20, 100% at ATP max; activation, % at 3 µM; actives 0.02% (n = 360,000);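 active = activation above the run cutoff, the mean activation of all test compounds plus 3 SD, cut at about 40% in these data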;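 note: peak over basal fluorescence ratio in a 140 s read after ATP addition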
CHRM1 PAM: human M1 muscarinic receptor positive allosteric modulators, primary screen, CHO-K1 cells, Fluo-8 calcium fluorescence, 1536-well | Muscarinic acetylcholine receptor M1 (Homo sapiens), P11229 | CHO-K1 hM1, ACh EC20; 0% = ACh EC20, 100% = maximal ACh | activation, % at 3 µM | actives 0.088% (n = 360,000); in the data active = activation above about 19%, passing the limit was not always enough
Target sequence (P11229 whole entry, looked up): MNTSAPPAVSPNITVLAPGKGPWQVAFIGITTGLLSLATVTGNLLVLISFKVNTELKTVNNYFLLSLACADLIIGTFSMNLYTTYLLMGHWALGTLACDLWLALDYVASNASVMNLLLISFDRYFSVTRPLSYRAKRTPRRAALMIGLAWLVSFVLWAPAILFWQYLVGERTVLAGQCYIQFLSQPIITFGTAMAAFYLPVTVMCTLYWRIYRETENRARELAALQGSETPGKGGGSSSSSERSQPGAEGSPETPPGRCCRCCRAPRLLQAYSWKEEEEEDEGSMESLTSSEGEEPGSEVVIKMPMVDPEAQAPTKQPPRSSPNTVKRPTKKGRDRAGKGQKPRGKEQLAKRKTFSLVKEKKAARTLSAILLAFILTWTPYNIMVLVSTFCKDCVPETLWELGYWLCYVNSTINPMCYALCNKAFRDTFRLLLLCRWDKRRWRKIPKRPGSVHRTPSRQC
CHRM1 agonist: human M1 muscarinic receptor agonists, primary screen, Fluo-8 calcium fluorescence, CHO-K1 cells, HTS. Muscarinic acetylcholine receptor M1 (Homo sapiens), P11229. CHO-K1 hM1, agonist mode; 0% DMSO, 100% acetylcholine EC100. actives 0.33% (n = 360,000). AID 588814, 2011. activation, % at 3 µM;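 active = activation above the run's mean compound activation plus 3 SD, cut at about 16% in these data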;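 note: peak over basal fluorescence ratio within a 140 s kinetic read after compound addition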
CHO-K1 Ca antag: counter-screen for M1 antagonists: effect in parental CHO-K1 cells. ATP-induced calcium, Fluo-8 fluorescence. inhibition, % at 3 µM. actives 0.6% (n = 360,000). AID 602250;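 active = inhibition above a per-plate cutoff, the plate's mean sample inhibition plus 3 SD, cut at about 24% in these data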
CHRM1 antagonist: human M1 muscarinic receptor antagonists, primary screen, CHO-K1 cells, Fluo-8 calcium fluorescence, 1536-well; actives 1.3% (n = 360,000); Muscarinic acetylcholine receptor M1 (Homo sapiens), P11229; inhibition, % at 3 µM; CHO-K1 hM1, ACh EC80 antagonist;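 active = percent inhibition above its own plate's cutoff, namely the mean of that plate's compound wells plus 3 SD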;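 note: peak over basal fluorescence ratio during 140 s after agonist addition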
Numbers stand for hits; i = inactive.

SMILES	M1 ag parental	M1 PAM parental	CHRM1 PAM	CHRM1 agonist	CHO-K1 Ca antag	CHRM1 antagonist
O=C(Nc1ccc(S(=O)(=O)Nc2ncccn2)cc1)c1ccc(Br)o1	18	i	i	i	i	i
O=C(c1ccc(S(=O)(=O)Nc2ccccc2)cc1)N1CCCC(C(F)(F)F)C1 (stereo not drawn)	15	i	i	31	26	i
O=C1c2ccc(Oc3ccc([N+](=O)[O-])cc3)cc2C(=O)N1CCO	17	i	i	i	i	i
O=c1[nH]c2ccccc2nc1/C=C(\O)c1cccs1	15	i	i	18	i	i
COc1ccc(C2C=C(c3ccc(Br)cc3)Nc3nc(N4C(=O)CCC4=O)nn32)cc1 (stereo not drawn)	i	i	i	i	32.8	i
CCOc1ccc(-c2c(C(=O)N/N=C/c3ccc(C)o3)nnn2-c2nonc2N)cc1	i	i	i	i	i	i
Cc1ccccc1Cn1c(C)nc2ccccc21	i	i	i	i	28.6	39.1
Cc1onc(-c2ccccc2Cl)c1C(O)c1ccc(F)cc1 (stereo not drawn)	i	i	i	i	i	i
Cc1cc(OCC(=O)Nc2ccncc2)c(C)cc1Br	i	i	i	i	32	37
CC(C)CCC(CCN1CCOCC1)c1ccc2c(c1)OCO2 (stereo not drawn)	i	i	i	i	i	i
Cc1nn(CC(O)CN2c3ccccc3Sc3ccccc32)c(C)c1Br (stereo not drawn)	18	i	i	i	i	i
O=[N+]([O-])c1ccccc1NC1CCN(Cc2ccccc2)CC1	i	i	i	i	i	47
CC(=O)NCCC(=O)N(C)CC1CCN(CCc2cccc(C(F)(F)F)c2)CC1	i	i	i	i	i	i
COc1ccc(-c2cc(C(F)(F)F)nc(SCc3cccc(C(=O)O)c3)n2)cc1	i	i	i	i	i	i
COc1cccc(OC)c1C(=O)Nc1cccc(S(=O)(=O)Nc2ccccc2Cl)c1	i	i	i	i	i	i
CCc1ccccc1OCC(=O)NNCC(=O)Nc1cccc(C#N)c1	i	i	i	i	i	i
CC1CCCC(NC(=O)c2ccc3c(SCC(=O)O)c4c(nc3c2)CCC4)C1C (stereo not drawn)	i	i	i	i	i	39.2
CCCCC[C@@H]1[C@@H]2C(=C(OCC)C[C@@H]3C(=O)N(c4ccccc4)C(=O)[C@H]23)[C@H](c2ccccc2)N1S(=O)(=O)c1ccc(C)cc1	i	i	i	i	25	i
CCOCCn1ccc2c(OCC(=O)Nc3cc(OC)ccc3OC)cccc2c1=O	i	i	i	i	i	i
O=c1ccnc(SCc2ccccc2Cl)[nH]1	i	i	i	i	28	i
COc1ccc(C(=O)c2cnc(/N=C/N(C)C)s2)cc1	i	i	i	i	33.0	i
O=C(Cn1ccc([N+](=O)[O-])n1)NCc1nc2ccccc2[nH]1	17	i	i	i	i	i
O=c1c2ccccc2ncn1-c1ccc([N+](=O)[O-])cc1Cl	i	i	i	i	24	i
CCN(CC)S(=O)(=O)c1ccc(C)c(NC(=O)CNc2cccc(S(=O)(=O)N3CCOCC3)c2)c1	i	i	i	i	i	i
CC1=C(C(=O)N(C)C)CC(CC(=O)NC2CCCCC2)C(=O)N1Cc1ccc(F)cc1 (stereo not drawn)	i	i	i	i	i	i
SMILES	M1 ag parental	M1 PAM parental	CHRM1 PAM	CHRM1 agonist	CHO-K1 Ca antag	CHRM1 antagonist
O=S1(=O)CCC(NC(=S)Nc2ccc3ccccc3c2)C1 (stereo not drawn)	i	i	i	i	i	i
Cc1ccc(S(=O)(=O)N(C)CC(=O)Nc2nc3ccccc3s2)cc1	i	i	i	i	24	i
COc1ccc(-c2csc(NC(=O)C3CCN(c4ncnc5sc(C)c(C)c45)CC3)n2)cc1OC	i	i	i	i	i	46
C[N+]1(CC2COC3(CCCCC3)O2)CCCC1 (stereo not drawn)	i	i	i	i	i	i
C(=C\c1ccco1)/C1=NN(c2ccccc2)C(c2ccco2)C1 (stereo not drawn)	i	i	i	i	i	i
N/C(=N\OC(=O)CC1CCCCC1)c1ccncc1	16.9	i	i	i	i	i
Cc1cc(C)c(NC(=O)CCCn2c(=O)oc3ccccc32)c(C)c1	i	i	i	i	i	i
CC1=NN2C(=N)/C(=C\c3cc(C)n(-c4ccccc4)c3C)C(=O)N=C2S1	i	i	i	i	i	i
CCc1nc2ccc(C(=O)N3CCN(c4ccccc4)CC3)cn2c1N(C)CCCc1ccccc1	i	i	i	i	i	i
CCOC(=O)N(C)[C@H]1C[C@H]2c3[nH]c4ccccc4c3CCN2C[C@H]1[C@H](C)O	i	i	i	i	i	i
O=S(=O)(c1ccccc1)N1CCC(O)(CSc2ccccc2)CC1	i	i	i	i	i	i
COc1ccc(F)c(CN2CCCC(CO)(Cc3cccc(Cl)c3)C2)c1 (stereo not drawn)	i	i	i	i	i	i
CC1CCN(CCCNC(=O)C2CCC(CNS(=O)(=O)c3cccc4nsnc34)CC2)CC1 (stereo not drawn)	i	i	i	i	i	65.0
CCN1CCN(CCNC(=O)c2ccc(/C=C3/Sc4ccccc4N(Cc4ccccc4C)C3=O)cc2)CC1	i	i	i	i	i	i
O=C(NCCO)N1c2ccccc2Sc2ccccc21	i	i	i	i	i	i
COc1cc(Cl)c(CN2CCC(CO)(CCOc3ccccc3)CC2)cc1OC	i	i	i	i	i	i
CCOC(=O)c1c(NC(=O)CN2C(=O)NC(C)(c3ccc(OC(F)F)cc3)C2=O)sc(C)c1C (stereo not drawn)	i	i	i	18	i	i
CC(=O)C1=C(O)C(=O)N(c2ccc(Br)cc2)C1c1cccc([N+](=O)[O-])c1 (stereo not drawn)	i	i	i	i	i	i
CCN1CCN(C(=O)Cn2nc(C)c3sc4ccccc4c3c2=O)CC1	i	i	i	i	i	i
CC1(C)N=C(N)N=C(N)N1c1ccc(CCCCc2ccccc2)cc1	i	i	i	i	i	57
CC1CCCC(NC(=O)COC(=O)/C=C/c2ccc(S(=O)(=O)N3CCOCC3)cc2)C1C (stereo not drawn)	19	i	i	i	i	i
O=C(c1cc(-c2ccc(Cl)cc2Cl)on1)N1CCN(C(=O)c2ccco2)CC1	i	i	i	i	24.5	i
Cc1ccc(C#CC[N+](C)(C)CC#Cc2ccccc2)cc1	i	i	i	i	i	30
